The sample as a whole holds a higher share of hits than the screen did.
AmpC detergent: AmpC beta-lactamase inhibition with detergent present; 370,000 compounds, 0.041% hits; Potency, µM (highest dose often 114 µM), most hits filed as inhibitors; AmpC hydrolysis of nitrocefin, absorbance 480 nm, 0.01% Triton; P00811; note: nearly all actives have a fitted effect of over 25% in size
Target sequence (P00811 whole entry, looked up): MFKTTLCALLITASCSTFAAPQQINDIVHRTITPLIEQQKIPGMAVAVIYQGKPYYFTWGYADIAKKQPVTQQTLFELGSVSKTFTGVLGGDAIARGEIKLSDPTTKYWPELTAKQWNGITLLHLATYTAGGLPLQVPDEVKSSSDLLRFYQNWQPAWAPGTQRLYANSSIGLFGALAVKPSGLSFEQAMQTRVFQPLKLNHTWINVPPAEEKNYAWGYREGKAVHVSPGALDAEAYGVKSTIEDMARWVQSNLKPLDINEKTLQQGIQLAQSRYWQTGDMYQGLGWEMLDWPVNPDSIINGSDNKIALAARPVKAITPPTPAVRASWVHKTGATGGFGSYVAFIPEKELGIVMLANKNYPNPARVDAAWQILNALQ
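AmpC (5.3 nM in the dispensed reagent) in 20 mM phosphate pH 7.0 with 0.01% (detergent screen) or 0.0001% Triton X-100 was preincubated with compounds for 15 min at room temperature. Nitrocefin was then added from an 800 uM solution, and hydrolysis was followed at 480 nm.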
NS1 inh: inhibitors of influenza NS1 protein function. Potency, µM (doses to about 46.1 µM). 270,000 compounds, 0.4% hits; calls by dose curve; note: actives are rising curves; nearly all actives have a fitted effect of over 50% in size
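S. cerevisiae expressing influenza A NS1, grown in glucose, washed, then diluted 1:100 into pH 6.0 -URA galactose medium with 23 nl compound. Growth recovery read as OD600; NS1-free strain serves as control.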
CHX counter: counter-screen for Shiga toxin inhibitors: cycloheximide protein synthesis inhibition. 300,000 compounds, 12% hits. cell reporter, cycloheximide protein synthesis inhibition counterscreen. max response, %. AID 2314; in the data active = max response mostly above about 13%, no sharp cut-off; inactive = mostly below about 14%; note: read at 38.3 µM for the half of the compounds with a filed dose
AmpC no deterg: blocks E. coli AmpC beta-lactamase in detergent-free assay | AID 485341 | AmpC nitrocefin hydrolysis, absorbance 480 nm, 0.0001% Triton | 330,000 compounds, 0.52% hits | P00811 | Potency, µM (series often up to 57.1 µM), most hits filed as inhibitors; note: nearly all actives have a fitted effect of over 20% in size
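AmpC (5.3 nM in the dispensed reagent) in 20 mM phosphate pH 7.0 with 0.01% (detergent screen) or 0.0001% Triton X-100 was preincubated with compounds for 15 min at room temperature. Nitrocefin was then added from an 800 uM solution, and hydrolysis was followed at 480 nm.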
Shiga toxin inh: inhibitors of Shiga toxin in Vero cells. Vero cells, Shiga toxin protein synthesis inhibition reporter. inhibition, % at 38.7 µM. 290,000 compounds, 9.2% hits; in the data active = inhibition mostly above about 28%, no sharp cut-off; inactive = mostly below about 43%
Large screens that a line does not name were inactive. Unless noted, calls come from the whole dose curve; as a rule, active = well fitted curve in the direction sought with a large enough effect; inconclusive = small, poorly fitted or top-dose-only effect, or another doubt; inactive = no such curve, though single readings can be large; an effect the other way counts as inactive or inconclusive.

CCOc1ccc(NC(=O)c2oc3ccccc3c2NC(=O)c2ccc(OC)cc2OC)cc1	none (no result: NS1 inh, CHX counter, AmpC no deterg, Shiga toxin inh)
Nc1nonc1-c1noc(CCCN2C(=O)c3ccccc3C2=O)n1	AmpC detergent inconclusive, CHX counter 112, Shiga toxin inh 98
COc1cc2[nH]c(=O)n3nc(-c4ccccc4)nc3c2cc1OC	AmpC detergent inconclusive
Cc1nn(-c2ccc(C(F)(F)F)cn2)c(C)c1Oc1ccccc1O	CHX counter 23
COc1ccc(OCC(=O)NNC(=O)C(=O)N2CCCC2)cc1	none
Cc1ccc(S(=O)(=O)/N=C(/Sc2ccccc2C(=O)O)c2ccccc2)cc1	none
O=C(CNC(=O)c1sc2ccccc2c1Cl)NCc1cccnc1	none
COC(=O)CNC(=O)C1(C)C=CCN1C(=O)c1ccccc1 (stereo unspecified)	AmpC detergent inconclusive, CHX counter 40, Shiga toxin inh 94
Cc1cccc(NC(=O)CNC(=O)COc2ccc(-c3ccc(C#N)cc3)cc2)c1C	AmpC no deterg 28.2µM
O=C(NC(O)C(=O)c1ccccc1)c1ccccn1 (stereo unspecified)	CHX counter 26, Shiga toxin inh 38
CCOc1ccc(CNC(=O)Cn2nc(C)n3cccc3c2=O)cc1	none (no result: NS1 inh, CHX counter, AmpC no deterg, Shiga toxin inh)
O=C(NCCC(=O)N(Cc1ccco1)Cc1cccs1)c1ccc([N+](=O)[O-])cc1	AmpC detergent inconclusive (no result: NS1 inh, CHX counter, Shiga toxin inh)
Cc1cc(C(=O)NN=Cc2ccc(-c3ccc(F)cc3)o2)c(C)o1	none (no result: AmpC detergent, NS1 inh, CHX counter, Shiga toxin inh)
CC(C)(C)C(=O)COC(=O)c1ccccc1O	none
Cc1oc(-c2ccc(-c3ccccc3)cc2)nc1CN1CCN(CC(=O)N(C)C)CC1	CHX counter 52, Shiga toxin inh 108
Cc1ccn2cc(CNC(=O)c3cccs3)nc2c1	AmpC detergent inconclusive, AmpC no deterg 3.5µM
Cc1c(NC(=O)c2cn3ccccc3n2)cccc1-n1cnnn1	CHX counter 15
CCOc1ccc(NC(=O)c2cccc3ccccc23)cc1	CHX counter 18
O=C(CSc1nnc(-c2c[nH]c3ccccc23)o1)NCC1CCCO1 (stereo unspecified)	none (no result: NS1 inh, CHX counter, Shiga toxin inh)
C/C(=N\OCc1cccc(C(=O)O)c1)c1ccc(Cl)cc1	CHX counter 78.0, Shiga toxin inh 124.8
COc1ccc(C(=O)/C=C/Nc2ccc(NC(C)=O)cc2)cc1OC	none
CC(=O)Nc1ccc(N/C=C2/CCCC2=O)cc1	CHX counter 11, Shiga toxin inh 49
COc1cccc(NC(=O)c2ccccc2-c2nc(-c3ccccc3)no2)c1	AmpC detergent inconclusive, CHX counter 18.9
O=C(N/N=C/c1cccs1)c1ccc(-n2cccc2)cc1	CHX counter 22
Cn1c(=O)oc2cc(S(=O)(=O)NCc3ccc(F)cc3)ccc21	AmpC detergent inconclusive
NCCCC[C@@H](C(=O)N1CCNCC1)n1cc([C@@H](N)CC(N)=O)nn1	none (no result: NS1 inh, CHX counter, Shiga toxin inh)
C=C(C)C1CC=C(C)/C(=N/NC(=O)COc2ccccc2Cl)C1 (stereo unspecified)	AmpC detergent inconclusive
CCOc1ccc(NC(=O)c2cc(S(=O)(=O)N3CCc4ccccc43)ccc2F)cc1	none (no result: NS1 inh, CHX counter, AmpC no deterg, Shiga toxin inh)
CC(C)c1ccc(NC(=O)CSc2nc3ncccc3[nH]2)cc1	CHX counter 19
O=C(CCc1nnc(CCCc2ccccc2)o1)N1CCCCCC1	CHX counter 32, Shiga toxin inh 87
O=C(Nc1nccs1)c1ccccc1[N+](=O)[O-]	AmpC detergent inconclusive
COc1ccc(C2=NN(C(C)=O)C(c3cccs3)C2)cc1OC (stereo unspecified)	AmpC detergent inconclusive, CHX counter 22.0, Shiga toxin inh 34.9
NC1=NC(c2cccc(Cl)c2)n2c(nc3ccccc32)N1 (stereo unspecified)	none (no result: NS1 inh, CHX counter, AmpC no deterg, Shiga toxin inh)
O=C(Nc1ccc(F)c(Cl)c1)c1cccnc1	CHX counter 14
Cc1ccc(C(=O)CC(=O)c2ccccc2)cc1	AmpC detergent inconclusive, CHX counter 48, Shiga toxin inh 66
CS(=O)(=O)N1CCN(c2ccc([N+](=O)[O-])cc2C(F)(F)F)CC1	CHX counter 8.9
Cc1ccc2nc(SCC(=O)NCc3cccs3)[nH]c2c1	CHX counter 11
COc1cccc(NC(=O)c2ccc3[nH]c(C)cc(=O)c3c2)c1	none (no result: NS1 inh, CHX counter, AmpC no deterg, Shiga toxin inh)
O=[N+]([O-])c1ccc(N/N=C\c2cccn2-c2ccccc2)nc1	CHX counter 17
CC(C)c1ccc(N=Cc2c(O)n(C3CC3)c(=S)[nH]c2=O)cc1	CHX counter 10, Shiga toxin inh 52
O=C(NC1=NCCS1)c1ccc(-c2ccc(Cl)cc2)o1	AmpC detergent inconclusive, CHX counter 56, Shiga toxin inh 77
CCOC(=O)c1cnc2c(N=Nc3ccccc3)c(N)nn2c1N	AmpC detergent inconclusive, CHX counter 41
CN(Cc1ccccc1)C(C(=O)NC1CCCCC1)c1ccc(Cl)cc1 (stereo unspecified)	none (no result: NS1 inh, CHX counter, AmpC no deterg, Shiga toxin inh)
COc1ccccc1CNC(=O)C1CCC(CNc2c(N3CCC(C)CC3)c(=O)c2=O)CC1 (stereo unspecified)	none
CC(=O)c1cccc(NC(=O)COC(=O)COc2ccccc2C)c1	none (no result: NS1 inh)
